Among the data in PubChem BioAssay (EPA / NIEHS) are outcome and AC50 values, retold here.

Structures are written as SMILES. Inconclusive results are not listed. Active and inactive are the calls of the source. How the source made its calls, unless noted: active means hit-call score of the fitted dose curve at least 0.9, where 1 is the maximum; inactive means score below 0.9.

A short description of test [1]: ATG_PPRE_CIS: Attagene CIS-FACTORIAL HepG2 Assay for human Peroxisome Proliferator-activated Response Element (PPRE) (AID 2282958). The settings on record: HepG2 PPRE cis-element reporter, Attagene transcription factor profiling; actives raise or lower the signal. The procedure, abridged:
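HepG2 cells transiently transfected with multiplexed cis-element reporter units measure endogenous transcription factor activity. After 24 h compound exposure, reporter mRNA is quantified by RT-PCR, 6-FAM labeling, HpaI digestion and capillary electrophoresis; bidirectional fits are made against DMSO baseline.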

Test [2] is described as follows: ATG_RORE_CIS: Attagene CIS-FACTORIAL HepG2 Assay for human RAR-related Orphan Receptor Element (RORE) (AID 2282959). The settings on record: HepG2 Attagene cis-factorial RORE reporter, mRNA; actives raise or lower the signal. In outline: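 HepG2 cells transiently transfected with multiple cis-element reporter transcription units, exposed to chemical for 24 h. Reporter mRNA quantified by RT-PCR, 6-FAM primer-extension labeling, HpaI digestion and capillary electrophoresis; bidirectional fit versus DMSO baseline.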

Test [3] is described as follows: ATG_Sox_CIS: Attagene CIS-FACTORIAL HepG2 Assay for human SRY-box transcription factor (SOX) (AID 2282960). Conditions: HepG2 Attagene cis-factorial SOX reporter, mRNA; actives raise or lower the signal. In outline:
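HepG2 cells transiently transfected with cis-element-driven multiple reporter transcription units, dosed 24 h; reporter mRNA measured by RT-PCR, FAM labelling, HpaI digestion and capillary electrophoresis. Bidirectional fit versus DMSO baseline.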

The target of test [4] is Transcription factor Sp1 (Homo sapiens) (UniProt P08047). Kind of test: ATG_Sp1_CIS: Attagene CIS-FACTORIAL HepG2 Assay for human Specificity Protein 1 (Sp1) (AID 2282961). Conditions: HepG2 Sp1 cis-reporter transcription, actives raise or lower the signal. In outline:
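HepG2 cells transiently transfected with multiple reporter transcription units driven by cis-regulatory elements; Sp1-responsive reporter mRNA measured 24 h after dosing by RT-PCR and capillary electrophoresis fluorescence, fitted bidirectionally against DMSO baseline.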

A short description of test [5]: ATG_SREBP_CIS: Attagene CIS-FACTORIAL HepG2 Assay for human Sterol Regulatory Element Binding (SREBP) (AID 2282962). Conditions: HepG2 Attagene cis-factorial SREBP reporter, mRNA; actives raise or lower the signal. The procedure, abridged: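 mRNA induction of transfected cis-promoter reporters in HepG2 cells, 24 h post-dose. Detection: RT-PCR with 6-FAM-labelled products, HpaI digest, capillary electrophoresis. DMSO served as negative control and baseline.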

Test [6] deals with Signal transducer and activator of transcription 3 (Homo sapiens) (UniProt P40763). Briefly: ATG_STAT3_CIS: Attagene CIS-FACTORIAL HepG2 Assay for human Signal Transducer and Activator of Transcription 3 (STAT3) (AID 2282963). Conditions: HepG2, Attagene cis-factorial STAT3 reporter transcription; actives raise or lower the signal. The procedure, abridged:
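HepG2 cells transiently transfected with multiple cis-element-driven reporter units report endogenous transcription factor activity. After 24 h compound exposure, reporter mRNA is measured by RT-PCR, 6-FAM labelling, HpaI digestion and capillary electrophoresis. Fitted bidirectionally versus DMSO.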

Test [7] can be described thus: ATG_TCF_b_cat_CIS: Attagene CIS-FACTORIAL HepG2 Assay for human T-Cell-Factor with beta-catenin (TCF/b-cat) (AID 2282965). The settings on record: HepG2 TCF/beta-catenin cis-reporter transcription, actives raise or lower the signal. In outline:
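HepG2 cells transiently transfected with cis-promoter-driven multiplexed reporter units; reporter mRNA measured 24 h after dosing by RT-PCR, FAM labelling, HpaI digestion and capillary electrophoresis. Bidirectional fitting relative to DMSO baseline.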

Test [8] can be described thus: ATG_TAL_CIS: Attagene CIS-FACTORIAL HepG2 Assay for human TAL Basal Promoter (AID 2282966).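 Further: background control endpoint measuring basal TAL promoter reporter mRNA not a specific factor.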 The settings on record: HepG2 Attagene cis-factorial TAL promoter reporter; actives raise or lower the signal. The procedure, abridged:
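HepG2 cells were transiently transfected with promoter-driven multiplexed reporter units and dosed for 24 h. Reporter mRNA was measured by RT-PCR with capillary electrophoresis fluorescence; bidirectional fits used DMSO as baseline, serving as a background control.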

Test [9] is described as follows: ATG_TGFb_CIS: Attagene CIS-FACTORIAL HepG2 Assay for human Transforming Growth Factor (TGF) (AID 2282967). The settings on record: HepG2 Attagene CIS TGFb reporter, mRNA transcription; actives raise or lower the signal. The procedure, abridged: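 Liver HepG2 line, cis-factorial reporter panel, 24 h dosing. Quantitation: RT-PCR products labeled with 6-FAM, cut with HpaI, resolved by capillary electrophoresis; DMSO-referenced bidirectional analysis.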

The nature of test [10]: ATG_VDRE_CIS: Attagene CIS-FACTORIAL HepG2 Assay for human Vitamin D Receptor Element (VDRE) (AID 2282968). The settings on record: HepG2 VDRE cis-reporter transcription, actives raise or lower the signal. In outline: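 Transiently transfected HepG2 cells carrying cis-regulated reporter transcription units were exposed for 24 h. Reporter mRNA was measured by RT-PCR with fluorescent labelling and capillary electrophoresis, and fitted in both directions against DMSO.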

The target in test [11] is Nuclear receptor subfamily 1 group I member 3 (Homo sapiens) (UniProt Q14994). Kind of test: ATG_CAR_TRANS: Attagene TRANS-FACTORIAL HepG2 Assay for human Constitutive Androstane Receptor (CAR) (AID 2282969; active means hit-call score of the fitted dose curve at least 0.9, where 1 is the maximum;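 further: activators raise reporter mRNA above DMSO so AC50 marks induction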). The settings on record: HepG2 Attagene TRANS-FACTORIAL CAR reporter. The procedure, abridged: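 HepG2 cells transiently transfected with GAL4-UAS reporter units; TRANS format reads activity of exogenous chimeric NR-Gal4 protein. After 24 h dosing, reporter mRNA quantified by RT-PCR, 6-FAM labelling and capillary electrophoresis; gain of signal fitted against DMSO.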

Test [12] addresses Estrogen receptor (Homo sapiens) (UniProt P03372). Kind of test: ATG_ERa_TRANS: Attagene TRANS-FACTORIAL HepG2 Assay for human Estrogen Receptor alpha (ERa) (AID 2282970; active means hit-call score of the fitted dose curve at least 0.9, where 1 is the maximum). The settings on record: HepG2 Attagene TRANS ERa GAL4 reporter, mRNA. In outline:
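HepG2 cells transiently transfected with multiplexed GAL4-UAS reporter units; ERa activity read via exogenous chimeric NR-Gal4 protein. After 24 hour compound exposure, reporter mRNA measured by RT-PCR with 6-FAM labelling and capillary electrophoresis; gain-of-signal fitted relative to DMSO.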

Test [13] addresses X-box-binding protein 1 (Homo sapiens) (UniProt P17861). Kind of test: ATG_Xbp1_CIS: Attagene CIS-FACTORIAL HepG2 Assay for human X-box Binding Protein 1 (XBP1) (AID 2282972). Conditions: HepG2 XBP1 cis-element reporter, Attagene multiplex; actives raise or lower the signal. The procedure, abridged:
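Fluorescence-labelled cDNA fragments from reporter transcripts, separated by capillary electrophoresis, give the signal. Source: HepG2 cells transfected with promoter-driven reporter units, harvested 24 h post-dose. DMSO served as reference for bidirectional curve fitting.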

Test [14] is described as follows: ATG_GAL4_TRANS: Attagene TRANS-FACTORIAL HepG2 Assay for GAL4 (Internal Marker) (AID 2282976; active means hit-call score of the fitted dose curve at least 0.9, where 1 is the maximum). The settings on record: HepG2 Attagene TRANS GAL4 internal marker reporter. The procedure, abridged:
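HepG2 cells transiently transfected with multiplexed GAL4-UAS reporter constructs were dosed for 24 h. Reporter mRNA was measured by RT-PCR, 6-FAM primer extension, HpaI digestion and capillary electrophoresis, and gain of signal was fitted relative to DMSO.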

For test [15], the target named is Bile acid receptor (Homo sapiens) (UniProt Q96RI1). Kind of test: ATG_FXR_TRANS: Attagene TRANS-FACTORIAL HepG2 Assay for Farnesoid X Receptor (FXR) (AID 2282979; active means hit-call score of the fitted dose curve at least 0.9, where 1 is the maximum;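 further: hits raise reporter mRNA above DMSO so AC50 marks FXR activation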). Conditions: HepG2 Attagene TRANS FXR-GAL4 reporter transcription. In outline:
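HepG2 cells transiently transfected with reporter constructs in which a chimeric FXR-GAL4 protein drives a GAL4-UAS reporter; 24 h compound exposure. Reporter mRNA measured by RT-PCR, FAM labelling, HpaI digestion and capillary electrophoresis; gain-of-signal versus DMSO.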

Test [16] deals with Steroid hormone receptor ERR1 (Homo sapiens) (UniProt P11474). Briefly: ATG_ERRa_TRANS: Attagene TRANS-FACTORIAL HepG2 Assay for human Estrogen-Related Receptor alpha (ERRa) (AID 2282971; active means hit-call score of the fitted dose curve at least 0.9, where 1 is the maximum). The settings on record: HepG2 Attagene TRANS reporter, ERRa transactivation. The procedure, abridged:
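HepG2 cells transiently transfected with multiplexed GAL4-UAS reporter units reading chimeric ERRa-Gal4 activity; 24 h compound exposure. Reporter mRNA measured by RT-PCR, 6-FAM labelling, HpaI digest and capillary electrophoresis; gain of signal fitted versus DMSO baseline.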

Test [17] in a line: ATG_M_19_TRANS: Attagene TRANS-FACTORIAL HepG2 Assay for M19 Transcription Factor (Internal Marker) (AID 2282974; active means hit-call score of the fitted dose curve at least 0.9, where 1 is the maximum). The settings on record: HepG2 Attagene TRANS-FACTORIAL M19 internal marker reporter. The procedure, abridged: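 HepG2 cells transiently transfected with multiple GAL4-UAS reporter transcription units were exposed to chemicals for 24 h. Reporter mRNA was read by RT-PCR, 6-FAM primer extension, HpaI digestion and capillary electrophoresis; gain of signal fitted relative to DMSO.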

Test [18] is described as follows: ATG_TA_CIS: Attagene CIS-FACTORIAL HepG2 Assay for human TA Basal Promoter (AID 2282964). The settings on record: HepG2 Attagene CIS-factorial TA basal promoter reporter; actives raise or lower the signal. The procedure, abridged: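 Background internal-marker endpoint from a 52-component HepG2 cis-reporter panel. Cells treated 24 h; reporter transcripts quantified via RT-PCR and CE fluorescence against DMSO baseline.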

In test [19] the target is Estrogen-related receptor gamma (Homo sapiens) (UniProt P62508). Briefly: ATG_ERRg_TRANS: Attagene TRANS-FACTORIAL HepG2 Assay for human Estrogen-Related Receptor gamma (ERRg) (AID 2282977; active means hit-call score of the fitted dose curve at least 0.9, where 1 is the maximum;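 further: hits increase reporter signal over DMSO so potencies reflect activators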). Conditions: HepG2 Attagene TRANS reporter, ERRg transactivation. In outline:
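HepG2 cells transiently transfected with multiplexed GAL4-UAS reporter units driven by chimeric NR-Gal4 proteins; 24 h exposure. Reporter mRNA quantified by RT-PCR, fluorescent labelling, HpaI digestion and capillary electrophoresis; gain of signal vs DMSO.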

Test [20] has as its target Glucocorticoid receptor (Homo sapiens) (UniProt P04150). Kind of test: ATG_GR_TRANS: Attagene TRANS-FACTORIAL HepG2 Assay for human Glucocorticoid Receptor (GR) (AID 2282978; active means hit-call score of the fitted dose curve at least 0.9, where 1 is the maximum;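 further: activators score as hits since higher reporter transcript over DMSO is fitted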). The settings on record: HepG2 Attagene TRANS GR reporter, mRNA transcription. In outline:
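HepG2 cells transiently transfected with multiplexed reporter units in which chimeric NR-GAL4 proteins drive GAL4-UAS reporters; 24 h compound exposure. Reporter mRNA measured by RT-PCR, 6-FAM labelling, HpaI digestion and capillary electrophoresis; gain-of-signal fitted versus DMSO.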

Sequence of Signal transducer and activator of transcription 3 (Homo sapiens) (P40763 whole entry, looked up): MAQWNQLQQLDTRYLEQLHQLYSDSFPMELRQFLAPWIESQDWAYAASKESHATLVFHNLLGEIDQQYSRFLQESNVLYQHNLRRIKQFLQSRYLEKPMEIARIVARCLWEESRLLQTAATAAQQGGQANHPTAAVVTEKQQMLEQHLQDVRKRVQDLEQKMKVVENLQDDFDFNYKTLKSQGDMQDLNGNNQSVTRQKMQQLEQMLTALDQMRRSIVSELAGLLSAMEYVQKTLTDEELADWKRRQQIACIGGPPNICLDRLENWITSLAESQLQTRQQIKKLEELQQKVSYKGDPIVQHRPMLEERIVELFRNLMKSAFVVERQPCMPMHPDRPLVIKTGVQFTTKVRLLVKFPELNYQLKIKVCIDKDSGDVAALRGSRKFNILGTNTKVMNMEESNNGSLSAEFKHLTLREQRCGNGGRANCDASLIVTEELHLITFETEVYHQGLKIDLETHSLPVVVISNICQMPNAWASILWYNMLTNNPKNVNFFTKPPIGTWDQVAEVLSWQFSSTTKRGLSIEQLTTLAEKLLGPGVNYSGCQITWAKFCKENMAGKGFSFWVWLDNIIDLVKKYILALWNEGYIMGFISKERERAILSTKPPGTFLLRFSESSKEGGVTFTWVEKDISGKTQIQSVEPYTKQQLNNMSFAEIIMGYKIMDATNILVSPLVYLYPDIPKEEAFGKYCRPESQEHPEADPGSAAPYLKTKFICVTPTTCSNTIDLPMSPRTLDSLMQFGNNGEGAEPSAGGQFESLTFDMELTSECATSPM
Sequence of Estrogen receptor (Homo sapiens) (P03372 whole entry, looked up, the tested form may be a part): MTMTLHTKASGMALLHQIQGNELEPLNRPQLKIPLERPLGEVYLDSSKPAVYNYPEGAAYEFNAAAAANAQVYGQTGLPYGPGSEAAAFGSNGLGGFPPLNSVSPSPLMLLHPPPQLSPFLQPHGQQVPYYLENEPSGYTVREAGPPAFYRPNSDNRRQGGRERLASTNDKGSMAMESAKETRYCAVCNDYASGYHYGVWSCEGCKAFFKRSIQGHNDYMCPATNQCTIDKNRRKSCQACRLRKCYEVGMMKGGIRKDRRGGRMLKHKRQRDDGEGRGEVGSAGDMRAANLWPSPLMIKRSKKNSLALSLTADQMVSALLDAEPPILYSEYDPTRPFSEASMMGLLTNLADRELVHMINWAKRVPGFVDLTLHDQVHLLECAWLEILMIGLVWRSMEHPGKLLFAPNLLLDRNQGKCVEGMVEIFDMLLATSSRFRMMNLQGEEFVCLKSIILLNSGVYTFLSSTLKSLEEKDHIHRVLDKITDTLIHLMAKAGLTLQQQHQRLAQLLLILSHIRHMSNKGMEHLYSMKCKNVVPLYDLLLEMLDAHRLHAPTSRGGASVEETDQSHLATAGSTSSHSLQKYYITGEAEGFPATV
Sequence of Bile acid receptor (Homo sapiens) (Q96RI1 whole entry, looked up, the tested form may be a part): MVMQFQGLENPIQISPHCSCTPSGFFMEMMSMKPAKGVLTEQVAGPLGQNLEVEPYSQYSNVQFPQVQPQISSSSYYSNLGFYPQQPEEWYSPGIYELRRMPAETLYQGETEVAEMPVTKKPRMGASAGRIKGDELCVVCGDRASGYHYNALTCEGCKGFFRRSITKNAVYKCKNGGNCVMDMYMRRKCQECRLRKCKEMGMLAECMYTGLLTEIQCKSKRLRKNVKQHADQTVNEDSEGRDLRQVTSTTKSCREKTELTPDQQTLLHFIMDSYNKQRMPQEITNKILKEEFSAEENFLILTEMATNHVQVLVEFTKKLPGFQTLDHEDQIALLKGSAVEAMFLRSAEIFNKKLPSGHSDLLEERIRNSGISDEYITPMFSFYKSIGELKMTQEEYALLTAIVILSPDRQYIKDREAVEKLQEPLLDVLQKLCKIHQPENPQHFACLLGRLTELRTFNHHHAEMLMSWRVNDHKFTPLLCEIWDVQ
Sequence of Transcription factor Sp1 (Homo sapiens) (P08047 whole entry, looked up): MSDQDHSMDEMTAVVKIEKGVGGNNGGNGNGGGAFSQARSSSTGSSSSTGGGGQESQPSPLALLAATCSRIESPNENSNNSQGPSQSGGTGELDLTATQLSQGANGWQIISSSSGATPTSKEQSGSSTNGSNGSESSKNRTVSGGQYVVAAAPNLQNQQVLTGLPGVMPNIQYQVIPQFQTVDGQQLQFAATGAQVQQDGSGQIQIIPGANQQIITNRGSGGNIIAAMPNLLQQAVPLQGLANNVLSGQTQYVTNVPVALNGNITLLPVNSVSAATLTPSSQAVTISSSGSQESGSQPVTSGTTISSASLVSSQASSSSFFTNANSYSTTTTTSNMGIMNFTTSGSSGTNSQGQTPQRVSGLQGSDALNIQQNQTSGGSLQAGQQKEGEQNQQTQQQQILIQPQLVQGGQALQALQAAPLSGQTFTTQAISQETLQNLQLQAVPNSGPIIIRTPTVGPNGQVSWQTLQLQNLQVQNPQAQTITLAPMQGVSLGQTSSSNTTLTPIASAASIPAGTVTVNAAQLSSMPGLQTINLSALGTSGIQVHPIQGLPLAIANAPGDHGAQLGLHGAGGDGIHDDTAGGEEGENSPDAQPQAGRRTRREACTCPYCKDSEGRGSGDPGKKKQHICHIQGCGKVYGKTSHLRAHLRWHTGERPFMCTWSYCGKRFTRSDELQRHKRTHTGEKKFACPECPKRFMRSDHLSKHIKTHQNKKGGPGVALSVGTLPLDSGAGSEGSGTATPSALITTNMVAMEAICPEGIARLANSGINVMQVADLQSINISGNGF
Sequence of X-box-binding protein 1 (Homo sapiens) (P17861 whole entry, looked up, the tested form may be a part): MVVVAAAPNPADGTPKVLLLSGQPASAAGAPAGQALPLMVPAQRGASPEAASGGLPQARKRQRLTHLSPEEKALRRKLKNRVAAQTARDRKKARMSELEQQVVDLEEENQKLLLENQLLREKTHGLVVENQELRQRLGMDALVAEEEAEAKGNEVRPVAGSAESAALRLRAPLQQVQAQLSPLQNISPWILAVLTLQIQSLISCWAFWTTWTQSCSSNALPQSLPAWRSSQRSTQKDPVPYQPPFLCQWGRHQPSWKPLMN
Sequence of Estrogen-related receptor gamma (Homo sapiens) (P62508 whole entry, looked up, the tested form may be a part): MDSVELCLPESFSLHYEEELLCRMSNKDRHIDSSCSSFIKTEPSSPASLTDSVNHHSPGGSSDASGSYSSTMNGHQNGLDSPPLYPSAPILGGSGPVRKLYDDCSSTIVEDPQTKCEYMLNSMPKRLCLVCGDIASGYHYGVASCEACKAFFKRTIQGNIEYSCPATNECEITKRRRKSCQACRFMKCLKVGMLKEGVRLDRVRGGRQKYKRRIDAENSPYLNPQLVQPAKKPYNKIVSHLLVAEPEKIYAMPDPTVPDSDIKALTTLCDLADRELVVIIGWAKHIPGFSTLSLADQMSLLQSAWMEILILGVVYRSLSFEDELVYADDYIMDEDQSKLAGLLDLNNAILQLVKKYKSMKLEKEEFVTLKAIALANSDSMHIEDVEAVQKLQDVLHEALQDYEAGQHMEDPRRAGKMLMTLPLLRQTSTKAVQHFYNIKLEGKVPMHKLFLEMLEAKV
Sequence of Nuclear receptor subfamily 1 group I member 3 (Homo sapiens) (Q14994 whole entry, looked up, the tested form may be a part): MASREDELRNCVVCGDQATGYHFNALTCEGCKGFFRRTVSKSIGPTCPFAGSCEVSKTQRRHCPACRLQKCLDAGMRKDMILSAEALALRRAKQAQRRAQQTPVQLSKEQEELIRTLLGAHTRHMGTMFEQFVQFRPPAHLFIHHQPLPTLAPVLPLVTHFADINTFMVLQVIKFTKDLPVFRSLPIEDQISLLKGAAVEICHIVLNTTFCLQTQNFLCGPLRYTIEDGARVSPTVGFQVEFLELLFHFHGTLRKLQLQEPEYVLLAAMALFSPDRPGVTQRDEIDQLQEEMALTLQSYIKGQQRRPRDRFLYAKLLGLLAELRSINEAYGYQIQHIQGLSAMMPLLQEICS
Sequence of Steroid hormone receptor ERR1 (Homo sapiens) (P11474 whole entry, looked up, the tested form may be a part): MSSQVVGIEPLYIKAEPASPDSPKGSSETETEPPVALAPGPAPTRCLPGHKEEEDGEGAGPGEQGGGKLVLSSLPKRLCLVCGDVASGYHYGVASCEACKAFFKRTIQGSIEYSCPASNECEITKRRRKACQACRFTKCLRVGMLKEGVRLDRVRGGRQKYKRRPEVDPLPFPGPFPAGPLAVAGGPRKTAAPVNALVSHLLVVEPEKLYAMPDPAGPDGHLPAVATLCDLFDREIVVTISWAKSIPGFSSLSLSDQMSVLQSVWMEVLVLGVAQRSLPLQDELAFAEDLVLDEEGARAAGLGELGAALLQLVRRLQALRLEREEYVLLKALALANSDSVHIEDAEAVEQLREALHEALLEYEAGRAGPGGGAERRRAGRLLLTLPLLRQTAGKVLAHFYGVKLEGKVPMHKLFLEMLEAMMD
Sequence of Glucocorticoid receptor (Homo sapiens) (P04150 whole entry, looked up, the tested form may be a part): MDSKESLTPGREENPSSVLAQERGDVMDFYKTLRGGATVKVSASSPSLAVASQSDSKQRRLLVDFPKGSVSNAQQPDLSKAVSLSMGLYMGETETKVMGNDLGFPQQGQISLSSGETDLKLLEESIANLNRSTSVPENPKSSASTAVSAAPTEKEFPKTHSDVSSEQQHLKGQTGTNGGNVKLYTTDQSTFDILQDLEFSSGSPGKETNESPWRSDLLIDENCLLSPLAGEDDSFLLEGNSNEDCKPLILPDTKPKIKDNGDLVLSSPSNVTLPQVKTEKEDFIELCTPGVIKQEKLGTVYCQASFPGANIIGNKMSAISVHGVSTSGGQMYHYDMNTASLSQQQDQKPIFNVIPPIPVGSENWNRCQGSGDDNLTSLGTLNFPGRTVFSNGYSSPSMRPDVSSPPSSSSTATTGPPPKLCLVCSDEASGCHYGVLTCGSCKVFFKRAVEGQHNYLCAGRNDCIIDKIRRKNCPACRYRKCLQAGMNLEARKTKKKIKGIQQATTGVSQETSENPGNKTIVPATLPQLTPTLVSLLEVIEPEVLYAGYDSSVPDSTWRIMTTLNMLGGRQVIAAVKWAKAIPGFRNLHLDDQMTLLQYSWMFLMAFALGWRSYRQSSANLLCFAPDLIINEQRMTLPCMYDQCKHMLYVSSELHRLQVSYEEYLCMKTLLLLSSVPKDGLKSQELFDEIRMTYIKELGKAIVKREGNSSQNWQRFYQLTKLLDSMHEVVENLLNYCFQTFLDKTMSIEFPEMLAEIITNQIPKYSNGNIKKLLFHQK

`CCC(=O)c1ccccc1`: the compound was called inactive in test [1], in [2], in [3], in test [4], in [5] and in [6]. The result in [7], in [8], in [9], in [10], in test [11] and in test [12] was inactive. Moreover, the result in test [13], in test [14] and in test [15] was inactive.
As a reminder, the AC50 is the midpoint of the concentration-response curve, whichever way the signal moves. For `Cc1cc(Cl)ccc1O[C@H](C)C(=O)O`, the AC50 was 28.7 µM (active) in test [1] and 100 µM (active) in test [6]. For the same compound, the compound was classed as inactive in [2], in test [3], in test [4], in test [5], in test [7] and in [8]. The compound was called inactive in test [9] and in test [13].
Turning to `CC(C)c1ccc(CO)cc1`, the outcome in test [1], in test [2], in test [3], in test [4], in test [5] and in test [6] was inactive. Besides, the compound was classed as inactive in test [7], in test [8], in test [9], in test [16], in test [13] and in test [17]. Also, in test [15], the outcome was inactive. In addition, the AC50 in test [10] was 36.2 µM (active); in test [12] it was 60.1 µM (active).
With `CCN(CC)C(=O)Cl`, the outcome in test [1], in test [2], in test [3], in test [4], in test [5] and in test [6] was inactive. Moreover, the compound was classed as inactive in test [18], in test [7], in test [10], in [11], in [16] and in [13]. For the same compound, the compound was classed as inactive in test [14], in test [19] and in test [15]. Also, the values for the AC50 in test [9] and in [12] were 0.104 µM (active) and 15.9 µM (active), respectively.
With `COc1ccccc1OC`, the compound was classed as inactive in [1], in test [2], in test [3], in test [4], in test [5] and in test [18]. Moreover, the outcome in test [7], in test [8], in test [9], in test [10], in [12] and in [13] was inactive. For the same compound, the compound was classed as inactive in test [19] and in test [20].
